Consider 28 compounds from article PMC4336329 (PLoS ONE, 2015).

SMILES strings stand for the structures. Among all 310,000 compounds or so, about 14,000 (4.5%) showed an effect of 50% or more. The effect is printed as a negative number. This excerpt belongs to a sample that is enriched for strong results.
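Also: peak tail current of the secondary pulse compared with the same well before compound.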

The target in the assay is human ether-à-go-go-related gene (hERG) potassium channel (human, UniProt Q12809). In words: primary screen, population patch clamp on CHO cells stably expressing hERG; higher = less effect of the substance.
Sequence of human ether-à-go-go-related gene (hERG) potassium channel (Q12809 whole entry, looked up): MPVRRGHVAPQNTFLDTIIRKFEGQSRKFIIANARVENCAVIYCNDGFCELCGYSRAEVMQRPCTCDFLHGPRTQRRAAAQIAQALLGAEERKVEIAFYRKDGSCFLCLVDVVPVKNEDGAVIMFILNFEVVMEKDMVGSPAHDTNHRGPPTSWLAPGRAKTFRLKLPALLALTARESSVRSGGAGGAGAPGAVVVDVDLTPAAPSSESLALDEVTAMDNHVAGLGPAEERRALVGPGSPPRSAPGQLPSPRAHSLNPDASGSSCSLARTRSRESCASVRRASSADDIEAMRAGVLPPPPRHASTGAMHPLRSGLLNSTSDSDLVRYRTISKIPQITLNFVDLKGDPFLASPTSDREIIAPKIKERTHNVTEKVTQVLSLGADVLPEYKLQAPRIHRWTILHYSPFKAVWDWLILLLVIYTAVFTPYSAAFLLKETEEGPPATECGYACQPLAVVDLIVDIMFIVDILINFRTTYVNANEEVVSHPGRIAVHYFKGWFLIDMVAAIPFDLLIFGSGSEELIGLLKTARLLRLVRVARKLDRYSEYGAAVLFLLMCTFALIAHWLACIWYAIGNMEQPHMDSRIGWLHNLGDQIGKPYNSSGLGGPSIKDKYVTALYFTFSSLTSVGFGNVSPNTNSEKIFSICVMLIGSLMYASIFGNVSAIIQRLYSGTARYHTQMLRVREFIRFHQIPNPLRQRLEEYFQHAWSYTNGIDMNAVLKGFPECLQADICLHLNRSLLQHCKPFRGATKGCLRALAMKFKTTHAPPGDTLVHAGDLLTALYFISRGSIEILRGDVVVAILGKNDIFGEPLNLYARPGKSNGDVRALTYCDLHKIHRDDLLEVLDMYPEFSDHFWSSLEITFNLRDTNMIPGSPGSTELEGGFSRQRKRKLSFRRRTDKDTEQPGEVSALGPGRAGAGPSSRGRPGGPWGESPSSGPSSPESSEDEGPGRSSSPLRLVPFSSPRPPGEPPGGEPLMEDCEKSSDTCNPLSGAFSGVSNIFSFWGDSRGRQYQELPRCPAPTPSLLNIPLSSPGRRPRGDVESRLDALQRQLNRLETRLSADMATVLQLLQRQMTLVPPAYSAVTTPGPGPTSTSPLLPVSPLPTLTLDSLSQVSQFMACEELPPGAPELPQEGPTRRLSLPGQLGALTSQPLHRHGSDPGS
Take `COc1cc(SC)ccc1C(=O)N(CC(=O)Nc1ccccc1Br)Cc1ccco1`: the “hERG current change (%, negative = inhibition) at 10uM” value is listed as -10.4%.
With `O=C(CSc1ccccc1)N1CCN(c2ccc(F)cc2)CC1`, the “hERG current change (%, negative = inhibition) at 10uM” value was 10.8%.
Regarding `C=CCNC(=O)/C(=C\c1ccc2c(c1)OCO2)NC(=O)c1ccc(Br)cc1`, the “hERG current change (%, negative = inhibition) at 10uM” value is reported as -30%.
Consider `CCOC(=O)C1CCN(C(=O)C2CCC(=O)N(CC3CCCCC3)C2)CC1` (stereo not shown), for which the “hERG current change (%, negative = inhibition) at 10uM” value is 0.313%.
Under `Br.C=CCN1CCc2cc(O)c(O)cc2C(c2ccccc2)C1` (stereo not shown) stands -23.9%; under `CN1CCN(CCCNC(=O)Cn2nc(-c3ccccc3)ccc2=O)CC1`, 14.1%; under `COc1cc(OC)cc(C(=O)NNC(=O)c2cc(S(=O)(=O)N3CCOCC3)ccc2F)c1`, -1.89%.
As to `Cc1ccc(C(=O)Nc2nc3ccc(S(C)(=O)=O)cc3s2)o1`, the “hERG current change (%, negative = inhibition) at 10uM” value is -0.566%.
As for `CSCC[C@H](NC(=O)C(C)Oc1ccc(Cl)cc1)c1nc2ccccc2[nH]1` (stereo partly shown), the “hERG current change (%, negative = inhibition) at 10uM” value worked out at -7.16%.
`Cc1nc(-c2cccc(S(=O)(=O)N3CCOCC3)c2)cs1`: the “hERG current change (%, negative = inhibition) at 10uM” value worked out at -2.11%.
As for `COc1cc(NC(=O)c2ccc(C)cc2C)ccc1NC(=O)c1cc2ccccc2o1`, the “hERG current change (%, negative = inhibition) at 10uM” value is on record as 6.61%.
For `O=C(NCc1ccco1)c1cc2sccc2n1Cc1ccccc1`, the “hERG current change (%, negative = inhibition) at 10uM” value is reported as -15.7%.
Take `FC(F)(F)c1cccc(-c2noc(CN3CCOCC3)n2)c1`: the “hERG current change (%, negative = inhibition) at 10uM” value was 6.74%.
Take `CC(C(N)=O)N1CC(c2ccccc2)CC1=O` (stereo not shown): the “hERG current change (%, negative = inhibition) at 10uM” value is recorded as -4.86%.
As to `CCOC(=O)C1CCCN(CCC(=O)Nc2ccc(Br)cc2)C1.Cl` (stereo not shown), the “hERG current change (%, negative = inhibition) at 10uM” value is -66.7%.
Under `CCn1c(=O)cc(OCC(=O)NCCCN2CCN(c3cccc(Cl)c3)CC2)c2ccccc21` stands -61.1%.
Under `Cc1oc(-c2ccc(F)cc2F)nc1CN1C[C@@H]2C[C@@H](C1)c1cccc(=O)n1C2` stands -74.4%; under `O=C(COc1ccc([N+](=O)[O-])cc1)N1CCN(c2nnc(-c3ccccc3)c3ccccc23)CC1`, -66.5%; under `Cc1cc(C)n2c(=S)[nH]nc2n1`, 19.6%.
Under `CC(C)C(=O)c1cn(CC(=O)NCc2ccc3c(c2)OCO3)c2ccccc12` stands 16%.
Regarding `CCOC(=O)NC(N(O)c1cccc(Cl)c1)C(Cl)(Cl)Cl` (stereo not shown), the “hERG current change (%, negative = inhibition) at 10uM” value is -74.2%.
In the case of `Cc1cccc(NC(=O)[C@H](NC(=O)[C@@H]2Cc3ccccc3CN2)c2ccccc2)c1`, the “hERG current change (%, negative = inhibition) at 10uM” value was -54.4%.
Take `COc1ccc(NC(=O)NCCN2CCN(c3cccc(Cl)c3)CC2)cc1`: the “hERG current change (%, negative = inhibition) at 10uM” value is on record as -31.6%.
As to `Cc1ccc(NC2CCCN(C(=O)CCc3ccncc3)C2)cc1C` (stereo not shown), the “hERG current change (%, negative = inhibition) at 10uM” value stood at -24.5%.
In the case of `Cc1nn(-c2ccc(Cl)cc2)c2[nH]c(=O)c(CNCc3ccc4c(c3)OCO4)cc12`, the “hERG current change (%, negative = inhibition) at 10uM” value is reported as -70%.
On to `CSc1ccc(CC(=O)N2CCC(n3nccc3NC(=O)C3CC3)CC2)cc1`, for which the “hERG current change (%, negative = inhibition) at 10uM” value was -8.47%.
On to `O=C(c1cccs1)N1CCCC(c2nc3c(nnn3Cc3cccc(Cl)c3)c(=O)[nH]2)C1` (stereo not shown), for which the “hERG current change (%, negative = inhibition) at 10uM” value is recorded as -36.6%.
`S=C(Nc1ccccc1)Nc1ccc2cn[nH]c2c1`: the “hERG current change (%, negative = inhibition) at 10uM” value was -14.5%.
